Screening data: PubChem, SRMLSC
A selection: hits, their analogues and other compounds. The true share with any hit is near 6.8%.
Autofluor 339 = intrinsic fluorescence of library compounds, ex339/em460 – biochemical, MLSMR library, data from DPM-DC assay, artefact control, profiling panel | compound autofluorescence, ex339/em460 nm, NADH buffer; active compounds read high; 1 = no-compound wells, NADH background | 5.5% of 65,000 active | fluorescence fold increase at 10 µM;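 active = at 10 µM, mean starting fluorescence two-fold or more over control wells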;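 also: signal is the first read of a kinetic run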
Spn PMK inh = S. pneumoniae PMK inhibition. purified PMK, PK/LDH-coupled NADH absorbance 340 nm. inhibition, % at 10 µM. 0.49% of 65,000 active;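 active = top-ranked compounds by inhibition in the single 10 µM screen, taking a fixed number of the strongest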
Abs 340nm = compounds absorbing at 340 nm | compound absorbance at 340 nm, fold over control | fold change at 10 µM | 65,000 tested, under 10 active;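 active = at 10 µM dose, initial 340 nm absorbance at least 2 fold that of control wells; inactive = change under 2 fold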;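 also: initial absorbance extrapolated from kinetic A340 decline of NADH oxidation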
NADH enzymes = inhibition of NAD/NADH coupling enzymes, library profiling | IC50, µM (top dose mostly 10 µM) | 0.02% of 65,000 active | AID 774 | coupled PK/LDH NADH assays, four targets;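 active = single-dose screening hits from any of four coupled enzyme assays that gave an IC50 when retested across doses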;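 also: the DPM-DC format reads NADH fluorescence rather than 340 nm absorbance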
MK inhibit = inhibitors of Streptococcus pneumoniae mevalonate kinase | 0.48% of 65,000 active | inhibition, % at 10 µM | AID 555 | purified MK, PK/LDH-coupled NADH absorbance 340 nm;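 active = ranked among the strongest by inhibition in the single 10 µM screen, a fixed top-ranked set picked for dose follow-up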
DPM-DC inhibit = inhibitors of Streptococcus pneumoniae diphosphomevalonate decarboxylase | calls only at 10 µM | purified DPM-DC, PK/LDH coupled NADH fluorescence | 0.49% of 65,000 active;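 active = the 320 compounds with the highest percent inhibition in the single-dose primary screen, excluding strongly autofluorescent ones, cut at about 32% in these data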;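 also: kinetic rate of NADH fluorescence loss reporting ADP formed by the decarboxylase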
Large screens that a line does not name were inactive.

Clc1ccc(COC(Cn2ccnc2)c2ccc(Cl)cc2Cl)c(Cl)c1 (centres undefined)	none
O=C(c1cc2c(s1)-c1ccccc1OC2)N1CCC2(CC1)OCCO2	Autofluor 339 5.1 (not shown: DPM-DC inhibit)
ClC1=CCC2CN(CCN3CCCCC3)CC2C1 (centres undefined)	none
COC(=O)c1cc(COc2cc(C)cc3oc(=O)c4c(c23)CCC4)c(C)o1	none
O=C(Cn1c(=O)c(C(F)(F)F)nc2ccccc21)N1CCC2(CC1)OCCO2	Autofluor 339 2
CC(=O)N1CCC2(CC1)CC(=O)c1cc(OCC(=O)N3CCN(C)CC3)ccc1O2	Autofluor 339 5.1 (not shown: DPM-DC inhibit)
O[C@@H]1CCCC[C@H]1N1CCC(c2ccccc2)CC1	none
O=c1c2ccccc2nc(N2CCCC2)n1-c1ccc(Cl)cc1	Autofluor 339 3.3
COC(=O)C(C)Oc1cc(C)cc2oc(=O)c3c(c12)CCCC3 (centres undefined)	Autofluor 339 3.7 (not shown: DPM-DC inhibit)
CCCCOCCCn1c(N)c(C(=O)OCCOC)c2nc3ccccc3nc21	Autofluor 339 2.3 (not shown: DPM-DC inhibit)
CC(C(=O)c1c[nH]c2ccccc12)N1CCc2ccccc2C1 (centres undefined)	none
CCOC(=O)C(C)Oc1cc(C)cc2oc(=O)c3c(c12)CCCC3 (centres undefined)	Autofluor 339 2.1 (not shown: DPM-DC inhibit)
CCCCP(=O)(O)c1ccccc1	none
O=C(c1cccs1)C1CN2CCC1CC2 (centres undefined)	none
COCC(C)OC(=O)c1c(N)n(Cc2ccco2)c2nc3ccccc3nc12 (centres undefined)	Autofluor 339 2.3 (not shown: DPM-DC inhibit)
CCOC(=O)C1=C(N)Oc2cc(C)oc(=O)c2C12C(=O)N1c3c(cc(OC)cc32)C(C)=CC1(C)C (centres undefined)	none
C=CCn1c(O)c(C(C)=Nc2cc(OC)ccc2OC)c(=O)[nH]c1=O	none
CC(C)(C)c1nc(N2CCN(C(=O)c3ccco3)CC2)c2nnn(Cc3ccccc3Cl)c2n1	none
COCCCn1c(N)c(C(=O)NCCC(C)C)c2nc3ccccc3nc21	Autofluor 339 3.7 (not shown: DPM-DC inhibit)
O=C(Cn1ncc2ccsc2c1=O)N1CCC2(CC1)OCCO2	none
CC(=NCC1CCCO1)c1c(O)n(Cc2ccccc2)c(=O)[nH]c1=O (centres undefined)	none
CCOC(=O)/C(CCCN(CC)CC)=N\O	none
COC(=O)C(C)Oc1cc(C)cc2oc(=O)c3c(c12)CCC3 (centres undefined)	Autofluor 339 3.8 (not shown: DPM-DC inhibit)
Cc1cc(OCC(=O)OC(C)C)c2c3c(c(=O)oc2c1)CCCC3	none
COc1cc2[nH]c(=O)n(-c3cccc(Cl)c3)c(=O)c2cc1OC	none
CN1CCN(C(=O)OC2c3nccnc3C(=O)N2c2ccc(Cl)cn2)CC1 (centres undefined)	none
CC(C)OCCCNC(=O)c1c(N)n(CC2CCCO2)c2nc3ccccc3nc12 (centres undefined)	Autofluor 339 3 (not shown: DPM-DC inhibit)
c1ccc2c(CN3CCCCCCC3)c[nH]c2c1	MK inhibit 48
O=C(c1csc2c1CCCCC2)N1CCC2(CC1)OCCO2	none
CC(C)CCn1c(N)c(C(=O)OCC2CCCO2)c2nc3ccccc3nc21 (centres undefined)	Autofluor 339 4 (not shown: DPM-DC inhibit)
CC(C)Cc1[nH]c(=O)c(C#N)c2c1CCC2	Autofluor 339 2.3 (not shown: DPM-DC inhibit)
CC(C)OC(=O)c1c(N)n(CC2CCCO2)c2nc3ccccc3nc12 (centres undefined)	Autofluor 339 3 (not shown: DPM-DC inhibit)
CCOC(=O)C1=C(N)OC2=C(C(=O)CCC2)C12C(=O)N1c3c(ccc(C)c32)C(C)=CC1(C)C (centres undefined)	none
COC(=O)CC1=C(C(=O)OC)C2(C(=O)N(C)c3ccccc32)C(C#N)=C(N)O1 (centres undefined)	none
Cc1cc(OCC(=O)NC2CCS(=O)(=O)C2)c2c3c(c(=O)oc2c1)CCC3 (centres undefined)	Autofluor 339 2.2 (not shown: DPM-DC inhibit)
O=C(NCC(c1cccnc1)N1CCN(c2ccc(F)cc2)CC1)Oc1ccccc1 (centres undefined)	none
COc1cc2[nH]c(=O)n(-c3ccccc3)c(=O)c2cc1OC	Autofluor 339 2.1 (not shown: DPM-DC inhibit)
COc1ccccc1N1CCN(Cc2ccccc2F)CC1	MK inhibit 51
CCCCCCOC(=O)c1ccccc1N	Autofluor 339 2.1 (not shown: DPM-DC inhibit)
CCCNC(=O)c1c(N)n(CC2CCCO2)c2nc3ccccc3nc12 (centres undefined)	Autofluor 339 3.9 (not shown: DPM-DC inhibit)
Nc1c(C(=O)OC2CCCCC2)c2nc3ccccc3nc2n1CC1CCCO1 (centres undefined)	Autofluor 339 3.6 (not shown: DPM-DC inhibit)
Cc1ccc2c(c1)C(c1ccccc1)NCC(=O)N2 (centres undefined)	none
CCCCn1c(NC(=O)c2ccco2)c(C(=O)OCC)c2nc3ccccc3nc21	Autofluor 339 3.8 (not shown: DPM-DC inhibit)
CC(C)[C@H]1C(=O)N2CCC[C@H]2[C@]2(O)O[C@](NC(=O)[C@@H]3C=C4c5cccc6[nH]cc(c56)C[C@H]4N(C)C3)(C(C)C)C(=O)N12	Autofluor 339 2.4
Nc1c(C(=O)NCc2ccco2)c2nc3ccccc3nc2n1Cc1ccc(F)cc1	Autofluor 339 2.2 (not shown: DPM-DC inhibit)
O=C(Cn1cnc2sc3c(c2c1=O)CCCC3)NCCC(=O)N1CCC2(CC1)OCCO2	none
CN1C(=O)N(C)C(=O)C2(Cc3c(nc4ccccn4c3=O)N3CCc4ccccc4C32)C1=O (centres undefined)	none
CCn1nc(-c2cccs2)nc2c(=O)n(C)c(=O)nc1-2	NADH enzymes 8.4µM, MK inhibit 63, DPM-DC inhibit active
Cc1cc(OCc2nn[nH]n2)c2c3c(c(=O)oc2c1)CCC3	Autofluor 339 3.9 (not shown: DPM-DC inhibit)
Cn1c(C(=O)N2CCC3(CC2)OCCO3)cc2c(=O)n(C)c3ccccc3c21	none
CCOC(=O)c1c(N)n(Cc2ccco2)c2nc3ccccc3nc12	Autofluor 339 2.2 (not shown: DPM-DC inhibit)
COc1ccccc1N1CCN(Cc2ccccc2Cl)CC1	MK inhibit 49
CCCCn1c(N)c(C(=O)OCC2CCCO2)c2nc3ccccc3nc21 (centres undefined)	Autofluor 339 3.9 (not shown: DPM-DC inhibit)
c1ccc2c(CN3CCN(C4CCCCC4)CC3)c[nH]c2c1	none
CN(C)P1(N(C)C)=Nc2c(c(N)nn2C)C(c2ccccc2)=N1	none
c1cncc(C2CC(c3cccs3)n3ncnc3N2)c1 (centres undefined)	none
CC(C)CCOC(=O)c1c(N)n(CC2CCCO2)c2nc3ccccc3nc12 (centres undefined)	Autofluor 339 3.9 (not shown: DPM-DC inhibit)
COCCOC(=O)c1c(N)n(Cc2ccccc2)c2nc3ccccc3nc12	Autofluor 339 3.9 (not shown: DPM-DC inhibit)
COc1ccc(Cn2c(N)c(C(=O)NCc3ccco3)c3nc4ccccc4nc32)cc1	Autofluor 339 4.9 (not shown: DPM-DC inhibit)
Cc1ccccc1C1=NCC(=O)N(CC(=O)NCc2ccco2)c2sc3c(c21)CCCC3	none
Cc1cccn2c(=O)c3cc(C(=O)N4CCC5(CC4)OCCO5)n(C)c3nc12	Autofluor 339 5 (not shown: DPM-DC inhibit)
